Laboratory results published in PubChem BioAssay (NCATS).
Records with an inconclusive call do not appear. Calls of active or inactive are those of the source. Unless noted, calls come from the whole dose curve; as a rule, active = well fitted curve in the direction sought with a large enough effect; inconclusive = small, poorly fitted or top-dose-only effect, or another doubt; inactive = no such curve, though single readings can be large; an effect the other way counts as inactive or inconclusive.

Columns and labels:
[1] = AP1 Signaling Pathway (AID 357; active = well fitted curve in either direction with a large enough effect, not every such curve was filed as active; note: % is set by controls: 0 for no effect and ±100 for the full control effect); conditions: ME-180 AP-1-bla reporter, EGF-induced, beta-lactamase ratio, 5 h; at 38 µM (top of the series)
Method in brief: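 ME-180 cells with beta-lactamase reporter under AP-1 response element, stimulated with EC50 EGF; compounds tested in titration series, 5 h at 37 °C. CCF4 substrate added 2.5 h at room temperature; 460/530 nm emission ratio gave %activity and AC50.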

[2] = biological target: Cytochrome P450 1A2 (Homo sapiens) (UniProt P05177); assay: p450-cyp1a2 (AID 410; calls by dose curve; note: potency is the fitted concentration of half-maximal effect)
Method in brief: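 Luminescent readout of luciferin formed from Luciferin-ME by human CYP1A2; data normalized against complete inhibition by 57 uM furafylline. Enzyme 20nM, substrate 100uM at Km, 100mM KPO4 buffer, 60 min reaction at room temperature.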

[3] = biological target: Glucocorticoid receptor (Homo sapiens) (UniProt P04150); assay: GR-GFP Redistribution (AID 450;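 active = compounds whose dose series gives a full or clear partial fitted curve of increased nuclear translocation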; note: potency is the fitted concentration of half-maximal effect); conditions: U2OS GR-GFP nuclear translocation, laser cytometry, 2 h
Sequence of Glucocorticoid receptor (Homo sapiens) (P04150 whole entry, looked up, the tested form may be a part): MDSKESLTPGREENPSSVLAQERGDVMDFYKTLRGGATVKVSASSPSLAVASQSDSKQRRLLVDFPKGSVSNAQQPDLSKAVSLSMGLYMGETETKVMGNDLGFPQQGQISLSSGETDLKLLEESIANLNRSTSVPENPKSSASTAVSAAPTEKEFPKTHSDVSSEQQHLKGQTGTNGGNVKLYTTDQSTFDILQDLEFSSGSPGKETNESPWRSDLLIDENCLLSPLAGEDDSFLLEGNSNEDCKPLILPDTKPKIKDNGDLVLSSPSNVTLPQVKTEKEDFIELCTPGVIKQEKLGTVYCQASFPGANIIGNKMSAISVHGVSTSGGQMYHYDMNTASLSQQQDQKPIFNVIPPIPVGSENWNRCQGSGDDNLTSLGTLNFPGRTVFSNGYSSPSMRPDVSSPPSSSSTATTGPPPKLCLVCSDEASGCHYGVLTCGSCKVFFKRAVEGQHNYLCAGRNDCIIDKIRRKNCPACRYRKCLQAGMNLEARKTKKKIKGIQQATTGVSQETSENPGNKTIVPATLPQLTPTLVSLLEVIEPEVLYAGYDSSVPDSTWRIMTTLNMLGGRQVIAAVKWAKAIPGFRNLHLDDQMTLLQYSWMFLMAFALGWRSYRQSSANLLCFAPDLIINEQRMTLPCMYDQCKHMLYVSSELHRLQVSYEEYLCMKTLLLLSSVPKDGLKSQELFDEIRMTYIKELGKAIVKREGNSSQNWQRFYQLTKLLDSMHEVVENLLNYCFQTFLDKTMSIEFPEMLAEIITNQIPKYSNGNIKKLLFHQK

[4] = biological target: Glucocorticoid receptor (Homo sapiens) (UniProt P04150); assay: GR-EFC Redistribution (AID 451; calls by dose curve; note: potency is the fitted concentration of half-maximal effect); conditions: CHO-K1 GR-EFC translocation, beta-gal luminescence, 2 h
Method in brief: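 Translocation of GR-ED fusion to nuclear EA restores b-gal, read by luminescence after 1 h room-temperature detection. Engineered CHO-K1 biosensor cells, 1,000/well, exposed 2 h at 37 C to titrations up to 46 uM final.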

[5] = biological target: 3',5'-cyclic-AMP phosphodiesterase 4B (Homo sapiens) (UniProt Q07343); assay: qHTS Assay for Inhibitors of PDE-IV (AID 607; active = well fitted activation curve with a large enough effect in the main read-out, with a control signal flat, not every such curve was filed as active; note: % of control where 0% means no effect)
Sequence of 3',5'-cyclic-AMP phosphodiesterase 4B (Homo sapiens) (Q07343 whole entry, looked up): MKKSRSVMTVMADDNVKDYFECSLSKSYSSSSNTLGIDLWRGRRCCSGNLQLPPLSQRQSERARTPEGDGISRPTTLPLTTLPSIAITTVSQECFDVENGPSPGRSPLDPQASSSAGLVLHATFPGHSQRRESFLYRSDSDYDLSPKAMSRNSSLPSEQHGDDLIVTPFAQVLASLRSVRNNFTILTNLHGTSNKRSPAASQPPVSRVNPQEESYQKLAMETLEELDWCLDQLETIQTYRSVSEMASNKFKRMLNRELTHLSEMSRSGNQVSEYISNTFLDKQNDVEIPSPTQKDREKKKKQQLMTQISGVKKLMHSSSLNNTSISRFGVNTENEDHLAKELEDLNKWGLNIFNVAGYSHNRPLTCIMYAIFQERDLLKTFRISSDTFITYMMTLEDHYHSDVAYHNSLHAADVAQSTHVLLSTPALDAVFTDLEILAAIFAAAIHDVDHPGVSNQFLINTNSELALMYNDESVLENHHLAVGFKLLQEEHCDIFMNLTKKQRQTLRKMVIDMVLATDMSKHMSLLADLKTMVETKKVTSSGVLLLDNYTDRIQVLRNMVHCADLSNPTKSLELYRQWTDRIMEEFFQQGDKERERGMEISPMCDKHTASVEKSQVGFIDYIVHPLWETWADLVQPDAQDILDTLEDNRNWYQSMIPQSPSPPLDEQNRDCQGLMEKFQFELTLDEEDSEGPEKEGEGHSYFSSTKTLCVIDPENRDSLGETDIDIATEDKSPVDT
Method in brief: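 ACTOne HEK293 cells carry a modified cAMP-gated CNG channel and express endogenous PDE4; plated 1000 cells/well, compounds up to 22.9 uM final. Membrane-potential dye fluorescence (ex 535/em 590) was read; parental cells received 10 uM forskolin + 100 uM RO 20-1724.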

[6] = biological target: Guanine nucleotide-binding protein G(i) subunit alpha-1 (Homo sapiens) (UniProt P63096); assay: qHTS Assay for Inhibitors of RGS12 GoLoco Motif Activity (Green Fluorophore) (AID 879);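 note: 0% = labeled peptide with Gαi1 and full inhibition = labeled peptide alone without protein; negative values mean loss of peptide binding seen as reduced polarization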
Sequence of Guanine nucleotide-binding protein G(i) subunit alpha-1 (Homo sapiens) (P63096 whole entry, looked up): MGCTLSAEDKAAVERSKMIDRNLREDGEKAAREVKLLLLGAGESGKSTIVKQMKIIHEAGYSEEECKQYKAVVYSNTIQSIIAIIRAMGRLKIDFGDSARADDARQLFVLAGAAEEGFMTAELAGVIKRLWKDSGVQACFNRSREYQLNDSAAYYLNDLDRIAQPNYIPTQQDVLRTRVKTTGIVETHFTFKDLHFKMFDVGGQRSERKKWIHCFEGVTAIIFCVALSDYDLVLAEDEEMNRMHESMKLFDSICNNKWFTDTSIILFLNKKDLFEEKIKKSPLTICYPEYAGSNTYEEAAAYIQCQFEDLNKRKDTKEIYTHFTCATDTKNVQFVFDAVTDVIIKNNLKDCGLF
Method in brief: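 Fluorescence polarization assay: 50 nM Gαi1 with 10 nM FITC-labeled RGS12 GoLoco peptide in 10 mM Tris pH 7.5, 150 mM NaCl, 0.1 mM GDP, 0.05% NP40, 10 min at room temperature with compound.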

[7] = biological target: Cytochrome P450 3A4 (Homo sapiens) (UniProt P08684); assay: qHTS Assay for Activators of Cytochrome P450 3A4 (AID 885); note: nearly all actives have a fitted effect of over 65% in size
Sequence of Cytochrome P450 3A4 (Homo sapiens) (P08684 whole entry, looked up): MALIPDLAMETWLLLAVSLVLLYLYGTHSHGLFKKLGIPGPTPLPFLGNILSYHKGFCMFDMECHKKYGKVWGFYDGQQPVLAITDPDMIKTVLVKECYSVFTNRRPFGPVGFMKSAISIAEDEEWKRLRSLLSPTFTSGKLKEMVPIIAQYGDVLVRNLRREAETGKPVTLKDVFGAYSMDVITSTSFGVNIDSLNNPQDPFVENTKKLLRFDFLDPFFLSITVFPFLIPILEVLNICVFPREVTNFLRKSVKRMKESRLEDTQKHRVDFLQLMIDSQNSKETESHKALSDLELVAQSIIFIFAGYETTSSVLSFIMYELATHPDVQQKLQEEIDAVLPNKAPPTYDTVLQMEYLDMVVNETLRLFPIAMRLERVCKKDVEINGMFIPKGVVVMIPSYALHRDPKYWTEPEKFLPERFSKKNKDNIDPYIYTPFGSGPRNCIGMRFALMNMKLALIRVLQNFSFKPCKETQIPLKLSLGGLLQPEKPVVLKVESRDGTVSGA
Method in brief: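 20nM CYP3A4 + 25uM Luciferin-PPXE (=KM), 200mM KPO4; cpd 10 min RT; NADPH regen, 60 min RT; stop w/ detection buffer, 20 min; luminescence. Normalized to 57 uM ketoconazole.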

[8] = biological target: Cytochrome P450 2C19 (Homo sapiens) (UniProt P33261); assay: qHTS Assay for Inhibitors and Substrates of Cytochrome P450 2C19 (AID 899); note: % is set by controls: 0 for no effect and ±100 for the full control effect; nearly all actives have a fitted effect of over 60% in size
Sequence of Cytochrome P450 2C19 (Homo sapiens) (P33261 whole entry, looked up): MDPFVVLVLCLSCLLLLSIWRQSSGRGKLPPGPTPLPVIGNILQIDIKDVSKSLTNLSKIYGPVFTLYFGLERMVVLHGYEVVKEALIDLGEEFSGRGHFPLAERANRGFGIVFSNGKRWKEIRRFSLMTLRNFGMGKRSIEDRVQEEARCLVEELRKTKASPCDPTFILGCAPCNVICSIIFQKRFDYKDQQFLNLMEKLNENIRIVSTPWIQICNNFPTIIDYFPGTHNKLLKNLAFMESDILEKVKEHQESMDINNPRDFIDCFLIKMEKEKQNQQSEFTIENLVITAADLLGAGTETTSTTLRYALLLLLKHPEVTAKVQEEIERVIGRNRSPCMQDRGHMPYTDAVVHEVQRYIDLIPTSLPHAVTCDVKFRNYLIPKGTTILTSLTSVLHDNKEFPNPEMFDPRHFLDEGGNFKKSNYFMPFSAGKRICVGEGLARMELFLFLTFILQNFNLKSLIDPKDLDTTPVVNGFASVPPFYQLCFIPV
Method in brief: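 Luminescence readout of luciferin formed from 10uM Luciferin-H EGE (KM level) by 5 nM CYP2C19 in 50mM KPO4. 60 min NADPH-driven reaction at 37C after 10 min compound preincubation; data scaled to 57uM ketoconazole inhibition.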

[9] = biological target: Muscarinic acetylcholine receptor M1 (Rattus norvegicus) (UniProt P08482); assay: qHTS Assay for Antagonists of Acetylcholine Muscarinic M1 Receptor: Kinetic Measurement of Intracellular Calcium Response (AID 943);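 note: Fluo-4 calcium signal as peak divided by basal fluorescence over 4 min; nearly all actives have a fitted effect of over 75% in size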
Sequence of Muscarinic acetylcholine receptor M1 (Rattus norvegicus) (P08482 whole entry, looked up): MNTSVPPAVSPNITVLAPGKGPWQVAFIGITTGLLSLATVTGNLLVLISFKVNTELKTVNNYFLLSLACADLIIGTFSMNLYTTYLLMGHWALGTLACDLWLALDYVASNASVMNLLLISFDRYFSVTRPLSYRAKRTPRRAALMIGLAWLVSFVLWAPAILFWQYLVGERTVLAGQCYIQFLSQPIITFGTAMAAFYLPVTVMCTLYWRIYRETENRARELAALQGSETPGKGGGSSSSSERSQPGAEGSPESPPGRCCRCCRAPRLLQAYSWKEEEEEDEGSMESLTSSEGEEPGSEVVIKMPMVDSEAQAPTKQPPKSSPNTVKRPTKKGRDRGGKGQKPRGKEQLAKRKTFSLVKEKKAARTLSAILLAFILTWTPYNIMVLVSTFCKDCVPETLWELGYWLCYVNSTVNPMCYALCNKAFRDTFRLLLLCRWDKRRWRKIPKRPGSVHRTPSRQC
Method in brief: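 Rat M1-CHO cells, 2000/well, overnight → Fluo-4 no-wash dye with probenecid, 1 h 37C → compound 10 min, room temp → basal read 6 s → carbachol EC80 (100 nM) → 4 min kinetic read; peak/basal.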

[10] = biological target: Pyruvate kinase (Leishmania mexicana) (UniProt Q27686); assay: qHTS Validation Assay for Inhibitors of Leishmania Mexicana Pyruvate Kinase (AID 945);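 note: 0% = DMSO only neutral control wells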
Sequence of Pyruvate kinase (Leishmania mexicana) (Q27686 2-499 E452W): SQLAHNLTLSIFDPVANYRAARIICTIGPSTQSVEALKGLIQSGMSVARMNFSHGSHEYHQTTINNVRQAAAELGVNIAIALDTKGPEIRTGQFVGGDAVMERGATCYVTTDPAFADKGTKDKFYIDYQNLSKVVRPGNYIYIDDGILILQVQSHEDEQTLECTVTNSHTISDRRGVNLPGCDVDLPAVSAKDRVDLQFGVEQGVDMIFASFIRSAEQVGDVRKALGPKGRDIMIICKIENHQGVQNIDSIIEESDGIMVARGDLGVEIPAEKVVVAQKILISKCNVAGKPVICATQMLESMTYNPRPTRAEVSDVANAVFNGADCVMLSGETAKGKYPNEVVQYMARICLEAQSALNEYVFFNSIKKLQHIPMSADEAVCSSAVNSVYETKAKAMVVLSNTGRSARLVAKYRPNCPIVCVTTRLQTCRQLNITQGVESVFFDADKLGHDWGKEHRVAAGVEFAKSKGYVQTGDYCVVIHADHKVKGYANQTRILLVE
Method in brief: (§1)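 Read-out: luminescence from PKLight stop/detection reagent, data normalized to DMSO. Reaction: 0.2 nM E451W LmPYK, 0.5 mM PEP, 0.1 mM ADP, pH 7.2, 1 h room temperature.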

[11] = biological target: Pyruvate kinase PKM (Homo sapiens) (UniProt P14618); assay: qHTS Assay for Activators of Human Muscle Pyruvate Kinase (AID 954; active = well fitted curve in the direction sought with a large enough effect, not every such curve was filed as active;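 note: 0% = uninhibited enzyme and -100% = no enzyme or full thiadiazolimine inhibition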)
Sequence of Pyruvate kinase PKM (Homo sapiens) (P14618 whole entry, looked up): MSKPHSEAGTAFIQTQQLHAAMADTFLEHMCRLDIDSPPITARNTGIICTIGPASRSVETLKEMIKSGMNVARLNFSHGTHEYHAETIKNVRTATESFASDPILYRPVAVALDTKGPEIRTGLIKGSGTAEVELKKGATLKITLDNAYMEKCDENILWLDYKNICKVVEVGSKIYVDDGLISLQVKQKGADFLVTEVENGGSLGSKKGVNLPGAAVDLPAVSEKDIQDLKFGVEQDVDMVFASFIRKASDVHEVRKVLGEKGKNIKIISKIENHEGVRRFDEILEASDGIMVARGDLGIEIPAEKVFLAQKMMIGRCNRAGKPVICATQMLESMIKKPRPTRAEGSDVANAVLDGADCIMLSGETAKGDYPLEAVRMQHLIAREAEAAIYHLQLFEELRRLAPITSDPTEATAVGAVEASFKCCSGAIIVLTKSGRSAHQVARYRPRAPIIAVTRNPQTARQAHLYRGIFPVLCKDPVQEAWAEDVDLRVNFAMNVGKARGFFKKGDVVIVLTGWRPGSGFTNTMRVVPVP
Method in brief: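 Luminescence from a luciferase ATP-detection/stop reagent reported PKM2 activity. Reactions contained 0.1 nM purified human enzyme, 0.5 mM PEP, 0.1 mM ADP and 7 mM MgCl2 at pH 7.2, run 1 h at RT.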

[12] = biological target: Pyruvate kinase (Leishmania mexicana) (UniProt Q27686); assay: qHTS Validation Assay for Activators of Leishmania Mexicana Pyruvate Kinase (AID 959)
Method in brief: as §1

[13] = biological target: alpha-glucosidase (Oryza sativa, rice) (UniProt Q653V4); assay: Counterscreen for Glucocerebrosidase Inhibitors: qHTS Assay for Rice alpha-Glucosidase at pH 5.0 (AID 997);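 note: 0% = full activity with enzyme and -100% = basal without enzyme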
Method in brief: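 Rice alpha-glucosidase (4 nM final) with 400 uM 4-methylumbelliferyl-alpha-D-glucopyranoside in citrate buffer pH 5.0, 20 min at room temperature, stopped at pH 10; fluorescence 365/440 nm, compounds 0.7 nM–77 uM, AC50 from Hill fits.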

[14] = qHTS Assay for Lipid Storage Modulators (AID 1519; calls by dose curve; for activity change, negative = inhibition: % is set by controls: 0 for no effect and ±100 for the full control effect); conditions: Drosophila S3 cells, BODIPY lipid droplet/cell ratio, laser cytometry, cells loaded with oleic acid
Method in brief: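 Cells seeded at 5,000 per well were treated with compounds over a concentration series and loaded with oleic acid (400 uM, as added). Lipid droplet fluorescence (488 nm excitation, 500-530 nm channel) was read by laser-scanning cytometry and normalized to 20 uM Triacsin C.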

[15] = biological target: DNA repair nuclease/redox regulator APEX1 (Homo sapiens) (UniProt P27695); assay: qHTS Validation Assay for Inhibitors of the Human Apurinic/apyrimidinic Endonuclease 1 (APE1) (AID 1705; note: potency is the fitted concentration of half-maximal effect)
Sequence of DNA repair nuclease/redox regulator APEX1 (Homo sapiens) (P27695 whole entry, looked up): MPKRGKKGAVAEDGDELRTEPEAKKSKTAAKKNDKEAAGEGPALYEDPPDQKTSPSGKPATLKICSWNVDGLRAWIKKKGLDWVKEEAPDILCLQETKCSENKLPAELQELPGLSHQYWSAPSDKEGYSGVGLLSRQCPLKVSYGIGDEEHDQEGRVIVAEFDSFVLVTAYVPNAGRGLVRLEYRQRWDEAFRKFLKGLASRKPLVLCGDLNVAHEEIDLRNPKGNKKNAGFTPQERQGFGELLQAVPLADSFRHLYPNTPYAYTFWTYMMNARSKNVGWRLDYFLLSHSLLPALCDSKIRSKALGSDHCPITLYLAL
Method in brief: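 Substrate: 50 nM final fluorophore/quencher THF-abasic duplex. Enzyme preincubated with compounds 15 min, RT. Progress derived from fluorescence difference, third minus first kinetic read.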

[16] = biological target: Endonuclease 4 (Escherichia coli (strain K12)) (UniProt P0A6C1); assay: Counterscreen for APE1 Inhibitors: qHTS Validation Assay for Inhibitors of Endonuclease IV (AID 1708); note: potency is the fitted concentration of half-maximal effect
Method in brief: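 qHTS concentration-response format; LOPAC1280 tested under APE1-screen conditions. 2 nM enzyme, 15 min compound preincubation at RT, then 50 nM TAMRA/BHQ-2 abasic substrate; kinetic fluorescence read, three reads at 60 s intervals.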

[17] = qHTS for differential inhibitors of proliferation of Plasmodium falciparum line 7G8 (AID 1815);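 note: parasite growth measured after three days of incubation; plate controls were vehicle wells for no effect and reference inhibitor wells for full effect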
[18] = qHTS for differential inhibitors of proliferation of Plasmodium falciparum line 3D7 (AID 1876);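 note: parasite growth measured after three days of culture; 0% = vehicle wells and -100% = reference inhibitor wells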

Nc1c(S(=O)(=O)O)cc(Nc2ccc(Nc3nc(Cl)nc(Nc4ccc(S(=O)(=O)O)cc4)n3)c(S(=O)(=O)O)c2)c2c1C(=O)c1ccccc1C2=O
-15%: max response ([14]; measured here: cell count channel max response)
inactive: activity change, negative = inhibition [1] -21.1% | Potency [3] > 46 µM | Potency [4] > 46 µM | Potency [5] | outcome [6] | Potency [7] | Potency [8] | Potency [9] | Potency [10] | outcome [11] | outcome [13] | activity change, negative = inhibition ([14]; at 57.5 µM (top of the series)) -0.911% | Potency [17] | Potency [18]
-16.5%: max response ([14]; measured here: lipid channel max response)
active: Potency [2] 15.8 µM | Potency [12] 0.631 µM | Potency [15] 0.251 µM | Potency [16] 3.98 µM
